According to article PMC4552634, “A New Set of Chemical Starting Points with Plasmodium falciparum Transmission-Blocking Potential for Antimalarial Drug Discovery” (PLoS ONE, 2015):
In all, about 13,000 compounds went through this assay and about 3,200 (25%) showed an effect of 50% or more. The list shows a part of the results.

Each molecule was assayed on P. falciparum stage V gametocytes. Conditions: 48 h, 5 µM; inhibitor.
Set-up: BacTiter-Glo ATP luminescence viability of purified stage V gametocytes in 384-well plates, per cent inhibition versus DMSO

SMILES	% Inhibition
O=C(/C=C/c1ccc(Cl)c(Cl)c1)NCCCCCN1CCCN(C(=O)Nc2ccc(F)c(F)c2)CC1 [TCMDC-135750]	-25.07%
Cc1[nH]c2c(C)cc(NS(C)(=O)=O)cc2c1C1CCN(CC2CCN(C(=O)/C=C/c3ccc(Cl)c(Cl)c3)CC2)CC1 [TCMDC-140173]	-57.53%
O=c1cc(NCCCNCc2cccc(I)c2)[nH]c2ccccc12 [TCMDC-139414]	-42.93%
Cc1ccc(OCC2CCN(c3ncc(C(=O)NC4CC4)cc3Cl)CC2)cc1 [TCMDC-134055]	11.28%
COc1cc2nc(N3CCC(CNC(=O)/C=C/c4cccc(C)c4)CC3)nc(N)c2cc1OC [TCMDC-138156]	-2.985%
CN(c1ccc2c(c1)nc(NCc1ccc(F)cc1)n2C)c1ccnc(Nc2ccc(CS(C)(=O)=O)cc2)n1 [TCMDC-138747]	36.21%
COc1ccc(-c2cnc3[nH]cc(-c4ccc(C(=O)O)c(C)c4)c3c2)cn1 [TCMDC-136360]	34.92%
CCN(CC)C(=O)c1cccc(C=Cc2ccc(-c3c(C)[nH]c(C)c(Cl)c3=O)cc2)c1 [TCMDC-135819]	53.1%
COc1ccc2nccc([C@@H](O)CN3CCC(NCc4ccc5scnc5c4)CC3)c2c1 [TCMDC-141081]	9.68%
Nc1c2c(nc3ccc(NC(=O)CCCCCCc4ccccc4)cc13)CCCC2 [TCMDC-139056]	74.85%
O=C(/C=C/c1ccc(Cl)c(Cl)c1)NCCCCCN1CCCC(CNS(=O)(=O)c2ccc(F)cc2)C1 (stereo not drawn) [TCMDC-139596]	59.41%
Cc1ccc(C)c(Cn2ccc3nc(Cl)nc(Cl)c32)c1 [TCMDC-137818]	13.19%
COc1ccc2nccc([C@@H](O)CN3CCC(NCc4ccc5cccc(O)c5n4)CC3)c2n1 [TCMDC-140748]	43.79%
Cc1cc(C2CCN(CCCCNC(=O)c3ccc(NC(=O)c4ccc(Cl)cc4)cc3)CC2)c(C)cc1OCc1cccnc1 [TCMDC-138318]	-16.74%
CC1(C)N=C(N)N=C(N)N1OCc1cccc2c1ccc1ccccc12 [TCMDC-131327]	39.55%
Nc1ccc(-c2csc(Nc3ccncc3)n2)cc1 [TCMDC-138715]	-22.32%
COc1ccc(Nc2nc(NCc3ccco3)c3ccccc3n2)cc1.Cl [TCMDC-124562]	32.58%
COc1ccc(Cc2c(C)nc3nc(N)nc(N)c3c2C)cc1OC [TCMDC-137649]	1.878%
Cc1ccc2[nH]c3c(NCCN(C)C)ncnc3c2c1 [TCMDC-124581]	-20.4%
CCOc1ccc(Nc2cc(C)nc(Nc3ccc(OCC)cc3)n2)cc1 [TCMDC-125772]	-32.28%
O=C(Nc1ccc(Oc2ccccc2)cc1)N(Cc1ccc(-c2cccc(CN3CCNCC3)c2)cc1)C1CCN(Cc2ccccc2)CC1 [TCMDC-139637]	111.2%

SMILES	% Inhibition
CCc1cn2c3c(cc(C(=O)N[C@@H](Cc4ccccc4)[C@H](O)CNC(C)(C)CCCC(C)C)cc13)N(C)S(=O)(=O)C2 [TCMDC-135400]	80.58%
CCCNc1ccc2nccc(CCN3CCC(NCc4ccc5c(c4)NC(=O)CS5)CC3)c2n1 [TCMDC-141619]	-14.28%
CN(C)C(CNC(=O)c1cc(-c2ccncc2)c(-c2ccc(Cl)c(O)c2)o1)c1ccccc1 (stereo not drawn) [TCMDC-135438]	-15.77%
O=C(/C=C/c1ccc(Cl)c(Cl)c1)N1CCC2CC(N3CCC(c4c[nH]c5ccccc45)CC3)CCC2C1 (stereo not drawn) [TCMDC-139677]	-29.29%
NS(=O)(=O)c1cccc(Nc2nc(N[C@@H]3CCNC3)nc3cc[nH]c(=O)c23)c1 [TCMDC-135057]	-11.44%
CN1CCCN(Cc2ccc(-c3cccc(NC(=O)c4cccc(C#N)c4)c3)cc2)CC1 [TCMDC-132648]	64.68%
CN1CCN(CCCN(Cc2ccc(-c3cccc(CNCc4ccc5c(c4)OCO5)c3)cc2)C(=O)Nc2ccccc2)CC1 [TCMDC-140606]	65.32%
O=C(/C=C/c1ccc(Cl)c(Cl)c1)NCCCCCN1CCC(NC(=O)NC2CCCCC2)CC1 [TCMDC-135700]	-41.72%
Cc1cccc(Cn2ccc3c(N)nc(N)nc32)c1 [TCMDC-137327]	54.63%
CCNc1cc(C(=O)N[C@@H](Cc2ccccc2)[C@H](O)CNC(C)(C)c2cccc(OC)c2)cc(N2CCCC2=O)c1 [TCMDC-138895]	-11.4%
Cc1cc(N[C@@H](Cc2ccccc2)C(=O)Nc2ccccc2)nc(NCCc2cccs2)n1 [TCMDC-134814]	131.2%
Cc1ccc(S(=O)(=O)NC2=NC(C)(C)N(OCc3ccc(Cl)c(Cl)c3)C(N)=N2)cc1 [TCMDC-131711]	22.12%
O=C(NCC1CCN(Cc2ccc3c(c2)OCCO3)C1)c1cc(-c2ccccc2F)cs1.O=C(O)C(F)(F)F (stereo not drawn) [TCMDC-134459]	14.42%
Cn1nc(-c2cccc(CNCc3ccccc3)c2)c2cnc(NC3CCCC3)nc21 [TCMDC-134839]	-3.994%
CC(C)(C)NC(=O)COC(=O)c1c2c(nc3ccccc13)C(=Cc1ccc3c(c1)OCO3)CCC2 [TCMDC-125143]	31.31%
COc1c(C2CCN(CCCCNC(=O)c3ccc(-c4ccc(C#N)cc4)nc3)CC2)ccc2c1CCCC2 [TCMDC-134688]	-0.6168%
NC1=Nc2ccc(Cl)cc2C1(O)c1ccccc1 (stereo not drawn) [TCMDC-123492]	3.06%
COc1cc2c(cc1NC(=O)CN1CCN(C(=O)c3ccco3)CC1)oc1ccccc12 [TCMDC-123712]	37.25%
NC(=O)c1ccc(C(=O)Nc2cccc(-c3ccc(-c4nc5ccc(C(F)(F)F)cc5[nH]4)cc3)c2)cc1 [TCMDC-132193]	-16.46%
N#Cc1cccc(NC(=O)Nc2cccc(-c3cccc(-c4nc5ccccc5[nH]4)c3)c2)c1 [TCMDC-133193]	-45.89%
COc1cc(NCC(O)CNc2cc(OC)c3ccccc3n2)nc2ccccc12 [TCMDC-139360]	55.11%
